According to PubChem BioAssay (NCATS):
Results filed as inconclusive are left out. A call without a number means that no potency is given here. The source made the active and inactive calls. Calls come from the whole dose curve; as a rule, active = well fitted cell-killing curve with a large enough effect; inconclusive = small, poorly fitted or top-dose-only effect, or effect the other way; inactive = no such curve, though single readings can be large or run the other way.

test: Quantitative High-Throughput drug screen in 47 multiple myeloma cell lines against the NCATS MIPE library collection: KMM1_JCRB cell viability assay (AID 1918960); settings: KMM1 myeloma viability, CellTiter-Glo ATP luminescence, 48 h; series mostly up to 45.8 µM; note: nearly all actives have a fitted effect of over 30% in size
Method in brief: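 ATP readout (CellTiter-Glo), 48 h drug incubation, 37 °C/5% CO2, 500 cells per well; normalisation to DMSO (100%) and media-only (0%) controls.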
Potency is the fitted concentration of half-maximal effect.

Compound	Potency
CC(C)(O)CC[C@@H](O)[C@](C)(O)[C@H]1CC[C@@]2(O)C3=CC(=O)[C@@H]4C[C@@H](O)[C@@H](O)C[C@]4(C)[C@@H]3CC[C@]12C	inactive
CCN(CC)CCCCNc1ncc2c(n1)N(C)C(=O)N(c1c(Cl)c(OC)cc(OC)c1Cl)C2	inactive
CCCCCCCCCCCC(CC1OC(=O)C1CCCCCC)OC(=O)C(CC(C)C)NC=O (centres undefined)	inactive
Cc1noc(-c2ccc(CSCCC(=O)O)cc2)c1NC(=O)OC(C)c1ccccc1Cl (centres undefined)	inactive
O=C(Nc1cccc(Nc2ncc(Br)c(NCCc3cnc[nH]3)n2)c1)N1CCCC1	inactive
O=c1[nH]c(=O)n([C@H]2C[C@@H](O)[C@@H](CO)O2)cc1C=CBr	inactive
C=C1CCC2[C@](C)(CO)C(O)CC[C@]2(C)C1CC=C1C(=O)OCC1O (some centres undefined)	inactive
COc1ccc(S(=O)(=O)Nc2cc(-c3c(O)ccc4ccccc34)c(O)c3ccccc23)cc1	8.33 µM (active)
CC(C(C)N1CC(=O)NC(=O)C1)N1CC(=O)NC(=O)C1 (centres undefined)	inactive
COc1ccc(Nc2nccc(NCCO)n2)cc1	inactive
Nc1cccc2c1C(=O)N(C1CCC(=O)NC1=O)C2=O (centres undefined)	inactive
COC(=O)[C@@H]1[C@H]2C[C@@H]3c4[nH]c5ccccc5c4CCN3C[C@@H]2CC[C@@H]1O	inactive
CCN1CCN(C(=O)N[C@H](C(=O)N[C@@H]2C(=O)N3C(C(=O)O)=C(CSc4nnnn4C)CS[C@@H]23)c2ccc(O)cc2)C(=O)C1=O	inactive
CCCCCCCCCCCCCCCC(=O)OC[C@@H](NC(=O)C(Cl)Cl)[C@H](O)c1ccc([N+](=O)[O-])cc1	inactive
